# Measurements: article PMC7862700, “An all-to-all approach to the identification of sequence-specific readers for epigenetic DNA modifications on cytosine”
# Tests used:
# Assay in all cases: DAPPL (digital affinity profiling via proximity ligation, sequencing); 10 mM Tris-HCl pH 7.5, 50 mM NaCl, 1 mM DTT, 4% glycerol, room temperature, 30 min; GST-TFs on glutathione beads, 16-mer random dsDNA library, 0.1% formaldehyde crosslink after washing; high values mean tight binding
# FEV = target: T1, FEV (Homo sapiens, UniProt Q99581 1-238); settings: protein: recombinant; tags: N-terminal GST; dsDNA, one strand shown
# T1 sequence: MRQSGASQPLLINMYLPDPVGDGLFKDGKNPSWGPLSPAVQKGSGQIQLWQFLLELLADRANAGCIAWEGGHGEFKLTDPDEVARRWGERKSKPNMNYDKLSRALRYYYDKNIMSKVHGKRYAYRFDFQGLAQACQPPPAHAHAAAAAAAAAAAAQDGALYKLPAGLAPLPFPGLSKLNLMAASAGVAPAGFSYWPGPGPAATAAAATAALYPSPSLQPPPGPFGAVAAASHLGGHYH
# Method in brief: (§1)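 A tag-only sample was pooled with DNA-barcoded human transcription factors that had been expressed in yeast as GST fusions and captured on glutathione beads. The pools were incubated for 30 min at room temperature with 200 nmole of a random double-stranded 16-mer DNA library in Tris/NaCl/DTT/glycerol buffer, then washed, crosslinked with 0.1% formaldehyde, proximity-ligated (BsaI/T4 ligase, 1 h, 37 °C), PCR-amplified and sequenced on an Illumina NextSeq500. Binding signal is each hexamer's read frequency for a factor divided by its frequency for the tag-only sample.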
# ETV5 = ETV5 (Homo sapiens, UniProt P41161 1-510); settings: protein: recombinant; tags: N-terminal GST; dsDNA, one strand shown
# ETV5, sequence (P41161 whole entry): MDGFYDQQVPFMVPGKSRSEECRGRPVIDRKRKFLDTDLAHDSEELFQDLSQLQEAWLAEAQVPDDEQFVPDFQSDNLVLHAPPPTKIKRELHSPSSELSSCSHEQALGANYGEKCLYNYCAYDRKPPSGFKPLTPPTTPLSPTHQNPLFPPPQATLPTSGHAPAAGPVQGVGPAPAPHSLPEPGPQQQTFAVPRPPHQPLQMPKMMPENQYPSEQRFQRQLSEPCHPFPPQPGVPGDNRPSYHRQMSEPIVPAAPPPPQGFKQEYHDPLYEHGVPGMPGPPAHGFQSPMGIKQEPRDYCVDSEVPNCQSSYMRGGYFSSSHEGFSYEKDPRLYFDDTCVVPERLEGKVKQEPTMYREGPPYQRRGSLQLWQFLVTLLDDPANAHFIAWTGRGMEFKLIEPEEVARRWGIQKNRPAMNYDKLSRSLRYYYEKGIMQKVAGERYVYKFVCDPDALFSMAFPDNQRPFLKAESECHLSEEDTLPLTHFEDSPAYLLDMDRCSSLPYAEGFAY
# Method in brief: as §1
# HSF1 = HSF1 (Homo sapiens, UniProt Q00613 1-529); settings: protein: recombinant; tags: N-terminal GST; chain copies: 3; dsDNA, one strand shown
# HSF1, sequence (Q00613 whole entry): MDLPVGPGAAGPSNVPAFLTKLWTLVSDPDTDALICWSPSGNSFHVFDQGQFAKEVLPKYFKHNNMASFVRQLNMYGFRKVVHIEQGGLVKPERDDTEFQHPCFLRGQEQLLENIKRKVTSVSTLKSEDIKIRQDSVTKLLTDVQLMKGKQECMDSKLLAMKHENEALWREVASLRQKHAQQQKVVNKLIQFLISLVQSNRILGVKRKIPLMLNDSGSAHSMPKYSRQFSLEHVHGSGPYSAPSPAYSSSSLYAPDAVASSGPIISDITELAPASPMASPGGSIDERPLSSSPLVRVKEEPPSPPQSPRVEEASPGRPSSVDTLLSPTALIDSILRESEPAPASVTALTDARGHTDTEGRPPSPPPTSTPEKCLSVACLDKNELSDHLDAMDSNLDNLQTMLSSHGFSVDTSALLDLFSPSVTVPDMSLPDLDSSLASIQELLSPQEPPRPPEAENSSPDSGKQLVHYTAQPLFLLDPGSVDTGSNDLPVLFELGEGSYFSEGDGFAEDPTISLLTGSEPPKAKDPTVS
# Method in brief: as §1
# SPIC = target: T2, SPIC (Homo sapiens, UniProt Q8N5J4 1-248); settings: protein: recombinant; tags: N-terminal GST; dsDNA, one strand shown
# T2 sequence: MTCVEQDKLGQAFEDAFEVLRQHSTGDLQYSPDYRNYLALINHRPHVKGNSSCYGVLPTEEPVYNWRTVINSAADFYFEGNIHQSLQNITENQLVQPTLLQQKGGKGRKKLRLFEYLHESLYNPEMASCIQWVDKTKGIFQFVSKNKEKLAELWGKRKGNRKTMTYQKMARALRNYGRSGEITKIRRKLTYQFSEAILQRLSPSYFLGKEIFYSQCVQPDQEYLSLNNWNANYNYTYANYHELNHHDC
# Method in brief: as §1
# ELF4 = ELF4 (Homo sapiens, UniProt Q99607 1-663); settings: protein: recombinant; tags: N-terminal GST; dsDNA, one strand shown
# ELF4, sequence (Q99607 whole entry): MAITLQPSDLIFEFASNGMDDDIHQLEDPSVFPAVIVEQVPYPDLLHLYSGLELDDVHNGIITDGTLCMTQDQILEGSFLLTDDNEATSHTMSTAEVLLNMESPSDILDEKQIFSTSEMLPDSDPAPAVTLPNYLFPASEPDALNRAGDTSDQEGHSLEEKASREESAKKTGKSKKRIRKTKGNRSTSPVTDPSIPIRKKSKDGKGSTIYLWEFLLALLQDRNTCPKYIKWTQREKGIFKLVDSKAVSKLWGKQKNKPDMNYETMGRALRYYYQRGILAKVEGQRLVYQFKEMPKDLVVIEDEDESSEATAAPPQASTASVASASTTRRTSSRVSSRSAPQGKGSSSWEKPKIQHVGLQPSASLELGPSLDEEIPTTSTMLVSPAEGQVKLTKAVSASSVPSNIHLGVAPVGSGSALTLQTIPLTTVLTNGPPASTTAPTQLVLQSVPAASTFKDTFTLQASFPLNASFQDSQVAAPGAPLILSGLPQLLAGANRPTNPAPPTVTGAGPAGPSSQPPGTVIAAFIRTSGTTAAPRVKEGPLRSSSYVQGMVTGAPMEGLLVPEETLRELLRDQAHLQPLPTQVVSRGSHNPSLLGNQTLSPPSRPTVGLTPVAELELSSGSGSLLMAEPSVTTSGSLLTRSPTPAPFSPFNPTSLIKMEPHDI
# Method in brief: as §1
# ELK4 = target: T3, ELK4 (Homo sapiens, UniProt P28324-2 1-405); settings: protein: recombinant; tags: N-terminal GST; dsDNA, one strand shown
# T3 sequence: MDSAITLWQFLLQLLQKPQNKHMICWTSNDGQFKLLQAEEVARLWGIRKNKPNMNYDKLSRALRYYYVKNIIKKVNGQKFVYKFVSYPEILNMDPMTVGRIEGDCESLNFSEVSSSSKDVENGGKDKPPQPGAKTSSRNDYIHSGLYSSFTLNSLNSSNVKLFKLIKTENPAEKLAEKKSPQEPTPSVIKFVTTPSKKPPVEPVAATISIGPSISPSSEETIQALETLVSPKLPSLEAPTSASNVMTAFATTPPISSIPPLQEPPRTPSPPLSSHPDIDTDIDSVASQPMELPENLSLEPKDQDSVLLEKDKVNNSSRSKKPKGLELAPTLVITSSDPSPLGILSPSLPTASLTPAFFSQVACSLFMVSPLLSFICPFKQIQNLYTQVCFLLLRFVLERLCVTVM
# Method in brief: as §1
# ETV2 = target: T4, ETV2 (Homo sapiens, UniProt O00321 1-342); settings: protein: recombinant; tags: N-terminal GST; dsDNA, one strand shown
# T4 sequence: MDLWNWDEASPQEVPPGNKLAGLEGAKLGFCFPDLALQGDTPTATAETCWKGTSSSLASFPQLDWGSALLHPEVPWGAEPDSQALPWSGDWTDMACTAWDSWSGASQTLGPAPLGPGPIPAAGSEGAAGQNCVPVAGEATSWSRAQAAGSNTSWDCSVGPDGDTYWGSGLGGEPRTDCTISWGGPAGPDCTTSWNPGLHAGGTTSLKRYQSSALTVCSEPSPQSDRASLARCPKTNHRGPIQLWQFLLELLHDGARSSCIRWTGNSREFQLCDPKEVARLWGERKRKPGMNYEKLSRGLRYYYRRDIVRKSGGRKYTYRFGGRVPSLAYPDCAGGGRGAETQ
# Method in brief: as §1
# ELF3 = target: T5, ELF3 (Homo sapiens, UniProt P78545 1-371); settings: protein: recombinant; tags: N-terminal GST; dsDNA, one strand shown
# T5 sequence: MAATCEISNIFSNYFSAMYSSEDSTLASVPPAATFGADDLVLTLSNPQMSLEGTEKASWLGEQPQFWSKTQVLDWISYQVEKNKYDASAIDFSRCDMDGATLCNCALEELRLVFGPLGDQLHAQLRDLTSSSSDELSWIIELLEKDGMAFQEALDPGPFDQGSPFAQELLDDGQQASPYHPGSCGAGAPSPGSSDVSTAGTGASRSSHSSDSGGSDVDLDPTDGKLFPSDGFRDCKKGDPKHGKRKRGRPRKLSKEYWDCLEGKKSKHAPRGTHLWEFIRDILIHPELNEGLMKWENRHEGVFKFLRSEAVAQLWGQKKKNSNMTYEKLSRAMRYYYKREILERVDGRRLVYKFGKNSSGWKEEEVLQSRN
# Method in brief: as §1
# CRX = CRX (Homo sapiens, UniProt O43186 1-299); settings: protein: recombinant; tags: N-terminal GST; dsDNA, one strand shown
# CRX, sequence (O43186 whole entry): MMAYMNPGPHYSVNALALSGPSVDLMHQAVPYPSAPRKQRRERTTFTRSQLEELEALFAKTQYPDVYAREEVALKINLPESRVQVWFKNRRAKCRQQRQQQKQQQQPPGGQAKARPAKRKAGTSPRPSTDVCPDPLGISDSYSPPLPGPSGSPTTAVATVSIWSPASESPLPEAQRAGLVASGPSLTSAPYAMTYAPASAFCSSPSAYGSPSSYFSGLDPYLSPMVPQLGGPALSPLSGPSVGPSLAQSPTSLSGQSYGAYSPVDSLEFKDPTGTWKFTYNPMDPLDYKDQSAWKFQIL
# Method in brief: as §1
# ETV1 = ETV1 (Homo sapiens, UniProt P50549 1-477); settings: protein: recombinant; tags: N-terminal GST; dsDNA, one strand shown
# ETV1, sequence (P50549 whole entry): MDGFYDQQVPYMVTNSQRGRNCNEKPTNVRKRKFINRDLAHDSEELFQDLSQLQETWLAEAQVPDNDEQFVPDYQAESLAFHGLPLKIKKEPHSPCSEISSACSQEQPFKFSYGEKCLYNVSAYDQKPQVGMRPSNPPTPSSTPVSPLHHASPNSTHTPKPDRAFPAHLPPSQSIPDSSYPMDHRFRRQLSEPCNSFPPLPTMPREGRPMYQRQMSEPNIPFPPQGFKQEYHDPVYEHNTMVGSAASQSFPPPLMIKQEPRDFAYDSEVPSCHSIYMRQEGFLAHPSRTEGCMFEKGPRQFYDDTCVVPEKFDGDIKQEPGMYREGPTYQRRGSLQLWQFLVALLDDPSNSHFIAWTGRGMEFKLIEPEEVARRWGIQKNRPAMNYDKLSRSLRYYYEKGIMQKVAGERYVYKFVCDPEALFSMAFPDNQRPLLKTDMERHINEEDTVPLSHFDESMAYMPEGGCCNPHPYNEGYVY
# Method in brief: as §1
sequence,measurement,setting,value
TGCGAA,binding signal,FEV,"1.14 fold enrichment (6-mer frequency, TF over GST control)"
same,binding signal,ETV5,"1.23 fold enrichment (6-mer frequency, TF over GST control)"
same,binding signal,HSF1,"1.21 fold enrichment (6-mer frequency, TF over GST control)"
same,binding signal,SPIC,"1.02 fold enrichment (6-mer frequency, TF over GST control)"
same,binding signal,ELF4,"1.21 fold enrichment (6-mer frequency, TF over GST control)"
same,binding signal,ELK4,"1.19 fold enrichment (6-mer frequency, TF over GST control)"
same,binding signal,ETV2,"1.18 fold enrichment (6-mer frequency, TF over GST control)"
same,binding signal,ELF3,"1.14 fold enrichment (6-mer frequency, TF over GST control)"
same,binding signal,CRX,"1.06 fold enrichment (6-mer frequency, TF over GST control)"
same,binding signal,ETV1,"1.19 fold enrichment (6-mer frequency, TF over GST control)"
